Hits are enriched below; roughly 12% of the tested compounds scored in any of these assays.
G9a block = qHTS Assay for Inhibitors of Histone Lysine Methyltransferase G9a; Histone-lysine N-methyltransferase EHMT2 (Homo sapiens), Q96KQ7; G9a H3K9 monomethylation, AlphaScreen, 2 h; Potency, µM (highest dose often 102 µM), most hits filed as inhibitors; 350,000 compounds, 8.8% hits; AID 504332, 2011; note: nearly all actives have a fitted effect of over 75% in size
Target sequence (Q96KQ7 913-1193 limits assumed): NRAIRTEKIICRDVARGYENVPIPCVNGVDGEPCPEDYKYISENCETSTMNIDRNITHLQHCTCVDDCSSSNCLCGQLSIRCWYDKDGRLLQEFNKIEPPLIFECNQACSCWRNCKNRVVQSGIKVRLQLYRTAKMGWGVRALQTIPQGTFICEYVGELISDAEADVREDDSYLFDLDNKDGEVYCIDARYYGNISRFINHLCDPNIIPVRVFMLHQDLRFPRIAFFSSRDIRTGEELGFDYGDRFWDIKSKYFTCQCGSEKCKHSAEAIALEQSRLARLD
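Methyltransferase reactions run at room temperature for 2 h (20 nM enzyme, 500 nM biotin-H3K9 peptide, 20 uM SAM) after a 15 min compound preincubation; product detected by AlphaScreen beads and anti-H3K9me1 antibody.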
JMJD2A Tudor inh = qHTS Assay for Inhibitors of JMJD2A-Tudor Domain. AlphaScreen JMJD2A-Tudor / H3K4me3 peptide binding. Potency, µM (doses to about 114 µM), actives largely listed as inhibitors. 390,000 compounds, 4.4% hits; note: nearly all actives have a fitted effect of over 50% in size
HP1b binding inh = HTS for Inhibitors of HP1-beta Chromodomain Interactions with Methylated Histone Tails; Chromobox protein homolog 1 (Homo sapiens), P83916; AlphaScreen HP1-beta / biotin-H3K9me3 peptide binding; Potency, µM (series often up to 114 µM), usual class: inhibitors; 390,000 compounds, 0.56% hits; AID 540317, 2011; note: nearly all actives have a fitted effect of over 70% in size
Target sequence (P83916 whole entry, looked up): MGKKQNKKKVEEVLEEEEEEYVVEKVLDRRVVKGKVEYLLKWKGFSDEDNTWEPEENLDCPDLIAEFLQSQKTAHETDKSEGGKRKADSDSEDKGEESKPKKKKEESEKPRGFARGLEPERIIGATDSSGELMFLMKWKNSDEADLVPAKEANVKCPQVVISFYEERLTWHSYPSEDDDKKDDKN
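Compound inhibition of the preformed complex between 50 nM HP1-beta and 50 nM biotinylated H3K9me3 peptide was read by AlphaScreen. Buffer was PBS pH 7.4 with 0.01% Tween-20. Incubations ran 30 min at room temperature, with 10 ug/mL donor/acceptor beads.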
BAZ2B inh = qHTS Assay for Inhibitors of BAZ2B; 360,000 compounds, 4.4% hits; AlphaScreen BAZ2B-H3K14Ac peptide displacement; Bromodomain adjacent to zinc finger domain protein 2B (Homo sapiens), Q9UIF8; Potency, µM (doses to about 114 µM), hits mostly inhibitors; note: nearly all actives have a fitted effect of over 60% in size
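Compounds, titrated to a top concentration of 110 uM, were incubated 30 min at room temperature with preformed BAZ2B/acetyl-K14 H3 peptide complex (50 nM each). Proximity signal was measured by AlphaScreen after 20 min with beads.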
TDP1 block = qHTS Assay for Inhibitors of Tyrosyl-DNA Phosphodiesterase (TDP1). 350,000 compounds, 0.28% hits. Tyrosyl-DNA phosphodiesterase 1 (Homo sapiens), Q9NUW8. recombinant TDP1, AlphaScreen DNA substrate cleavage. Potency, µM (highest dose often 130 µM), most hits filed as inhibitors; note: nearly all actives have a fitted effect of over 40% in size
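Recombinant human Tdp1 (E. coli-expressed, 1 nM final) preincubated with compounds 15 min at room temperature, then 5'-biotin/3'-phosphotyrosine-FITC DNA substrate (15 nM final) added for 5 min. AlphaScreen beads (10 ug/ml final) added 10 min; cleavage lowers signal.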
Sfp PPTase inh = qHTS Assay for Inhibitors of Bacillus subtilis Sfp phosphopantetheinyl transferase (PPTase). 310,000 compounds, 3.5% hits. Biochemical Sfp PPTase activity, qHTS. AID 1490, 2009. Potency, µM, most hits filed as inhibitors;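 note: the enzyme is Sfp with the accession as filed and its product quenches rhodamine fluorescence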
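Reaction rates are the 30-min fluorescence difference (ex 525, em 598 nm) in wells containing 15 nM Sfp, 5 uM rhodamine-CoA and 12.5 uM BHQ-2-YbbR at pH 7.6 with 10 mM MgCl2.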
A number is an active result; n = inactive; u = inconclusive; x = no result shown; ! = not confirmed by another sample; [ ] = dose if it differs, or a comment. Calls come from the whole dose curve; as a rule, active = well fitted curve in the direction sought with a large enough effect; inconclusive = small, poorly fitted or top-dose-only effect, or another doubt; inactive = no such curve, though single readings can be large; an effect the other way counts as inactive or inconclusive.

SMILES | G9a block | JMJD2A Tudor inh | HP1b binding inh | BAZ2B inh | TDP1 block | Sfp PPTase inh
COc1cccc(C(=O)Nc2sc(C(C)C)cc2C(N)=O)c1OC | n | n | n | n | x | n
CCNC(=S)NS(=O)(=O)c1ccc(CC)cc1 | 28µM | 25µM | n | n | n | n
CCCCNC(=S)Nc1ccccc1Cc1ccccc1 | n | n | n | 50µM | n | n
COC(=O)c1cc2c(cc1NC(=O)c1c(C)nn(-c3ccc(C)cc3)c1-n1cccc1)OCO2 | n | n | n | n | n | x
CCCCC(=O)Nc1ccc(N2CCN(C(=O)CC)CC2)cc1 | u | n | n | n | n | n
C#CCOCCOCCOCCNc1nc(N2CCN(C(=O)C([C@@H](C)O)n3cc([C@@H](N)CCCCN)nn3)CC2)nc(N2CCN(C(=O)[C@H](CCCCN)n3cc([C@@H](N)CC(N)=O)nn3)CC2)n1 (stereo not given in full) | x | 79µM | n | x | n | x
O=C(Nc1ccccc1F)C(Cc1ccccc1)n1cccc1 (stereo not given) | n | n | n | n | n | x
CCOc1cc2[nH]c(=S)n(Cc3ccc(C(=O)O)cc3)c(=O)c2cc1OCC | 18µM | u | n | n | x | n
COc1ccc2[nH]c(C(=O)c3ccccc3)cc2c1 | x | x | x | x | n | n
C=CCn1c(N2CCN(c3ccc(OC)cc3)CC2)nc2c1c(=O)[nH]c(=O)n2C | 50µM | n | n | n | n | n
COC(=O)c1sccc1-c1ccc(C(=O)Nc2cccc(Cl)c2)o1 | n | u | n | u | n | n
CCn1c(-c2ccc(C(C)(C)C)cc2)n[nH]c1=S | 0.56µM | 45µM | n | n | n | n
FC(F)(F)c1cc(CCN2CCNC[C@H]2Cc2cccc3ccccc23)cc(C(F)(F)F)c1 | u | u | n | 50.1µM | x | x
CC1(c2ccccc2)CC(C)(C)N2C(=O)C(=O)c3cccc1c32 (stereo not given) | u | u | n | 28µM | n | u
Nn1cc(-c2ccccc2)nc1SCC(=O)NC1CCS(=O)(=O)C1 (stereo not given) | n | n | n | n | n | n
CCN(c1ccccc1)S(=O)(=O)c1ccc2[nH]cc(C(=O)NCCOC)c(=O)c2c1 | n[12.7 µM] | n | n | n | n | n
CS(=O)(=O)N1CCc2cc(-c3csc(NC(=O)Cc4ccccc4)n3)ccc21 | 14.1µM | n | n | n | n | n
Cc1ccc(NNC(=O)c2cc(C)on2)c(C)c1 | 11.2µM | n | n | n | n | n
Cc1c(CCC(=O)NCCCn2ccnc2)c(=O)oc2cc3oc4c(c3cc12)CCCC4 | n[12.7 µM] | u | n | u | x | n
O=C(c1ccc(Br)cc1)N(Cc1ccco1)c1ccccn1 | n | n | n | u | n | x
CN1CCN(C2CC(=O)N(c3ccc4c(c3)OCCO4)C2=O)CC1 (stereo not given) | 45µM | u | n | u | n | n
CCCCCOc1ccc(C(=O)C(c2ccccc2)N2CCOCC2)cc1 (stereo not given) | u | n | n | n | n | n
c1ccc(-c2nc(NCC3CCCO3)c3oc4ccccc4c3n2)cc1 (stereo not given) | 44.7µM | n | n | n | n | n
O=C1C(CCCNC(=S)NCc2ccccc2)NC(=S)N1Cc1ccccc1 (stereo not given) | 50µM | n | n | u | n | n
Clc1ccc2nc(CN3CCCCC3)cn2c1 | 50µM | n | n | n | n | n
SMILES | G9a block | JMJD2A Tudor inh | HP1b binding inh | BAZ2B inh | TDP1 block | Sfp PPTase inh
CS(=O)(=O)c1ccc(C(=O)OCC(=O)N2CC(=O)Nc3ccccc32)cc1[N+](=O)[O-] | x | n | n | x | n | x
O=C(Cc1cccc2ccccc12)N/N=C/c1ccncc1 | n[0.501 µM] | n | n | n | n | n
CCOc1ccccc1N(CC(=O)Nc1ccccc1F)S(=O)(=O)c1ccccc1 | n | n | n | n | n | n
O=C(CNc1ccc2ccccc2c1)N/N=C/c1ccc([N+](=O)[O-])o1 | 2.51µM | n | n | n | n | n
CSc1nnc(SCC(=O)NC(=O)c2ccccc2)s1 | 45µM | n | n | n | n | x
COc1ccc(CNC2CCCc3ccccc32)cc1OC (stereo not given) | u | 11.2µM | n | 70.8µM | n | n
CCOc1ccccc1CN1CCN(Cc2[nH]c3ccccc3c2C)CC1CCO (stereo not given) | 71µM | u | n | n | n | n
O=C(Cc1ccccc1)NCC(=O)OCC(=O)c1ccc(F)cc1 | n | n | n | n | n | n
COc1ccc(S(=O)(=O)c2c(N)n(Cc3ccco3)c3nc4ccccc4nc23)cc1 | 45µM | n | n | n | n | 56µM
COc1ccc(S(=O)(=O)N2CC(C)N(C(=O)N(C)C)C2C)cc1 (stereo not given) | n | n | n | n | n | n
CCOC(=O)C1C(=O)C(C(C)=O)C(=O)CC1CC(C)SCC (stereo not given) | u | 89µM | n | n | n | n
CCOC(=O)C1C(=O)NCC2CCCC21 (stereo not given) | n[12.7 µM] | n | n | n | n | n
Cc1ccc(CNC(=O)Nc2ccccc2)cc1 | n[12.7 µM] | n | n | n | n | n
CCOc1ccc(-c2n[nH]c3c2C(c2cccs2)N(c2ccc(Br)cc2)C3=O)cc1 (stereo not given) | n | n | n | x | n | x
O=S1(=O)CCN(Cc2ccc(Cl)c(Cl)c2)CC1 | n[12.7 µM] | n | n | n | n | n
CCNC(=S)NNC(=O)Nc1ccccc1 | 3.2µM | 32µM | u | n | n | n
CSc1ccccc1OCc1cc(C(=O)NC(C)Cn2cncn2)no1 (stereo not given) | x | n | n | n | n | n
O=C1N(CN2CCOCC2)c2ccccc2C12OCC(CCl)O2 (stereo not given) | n | u | n | n | x | n
Cc1ccc(/C=N/N2CCN(c3ccncc3S(=O)(=O)N3CCCCC3)CC2)cc1 | n[2.33 µM] | u | n | n | n | n
CCCC(CCC)C(=O)NC1CC(=O)N(c2ccc3c(c2)OCCO3)C1 (stereo not given) | n | n | n | n | n | x
O=c1c2cc3c(cc2nc2sc(Nc4cccc([N+](=O)[O-])c4)nn12)OCO3 | 1.41µM | n | n | u | n | x
CCN1C(=O)C(=Cc2cccc(OC)c2Oc2ccc([N+](=O)[O-])cc2[N+](=O)[O-])SC1=S | 45µM | u | u | 25µM | x | u
Cc1ccc(-c2ccc(C3C(C#N)=C(N)Oc4n[nH]c(C)c43)o2)cc1 (stereo not given) | u | u | u | u | n | 50µM
O=C(c1ccccc1O)N1N=C(C(F)(F)F)CC1(O)c1ccc([N+](=O)[O-])cc1 (stereo not given) | u | u | n | u | n | n
CCC(=O)Nc1nc2ccc(S(C)(=O)=O)cc2s1 | n | n | n | n | n | n
SMILES | G9a block | JMJD2A Tudor inh | HP1b binding inh | BAZ2B inh | TDP1 block | Sfp PPTase inh
Cc1cc(C(=S)N2CCOCC2)c(C)n1-c1ccc(F)cc1 | x | n | n | 44.7µM | n | u
NC(=O)c1c(NC(NC(=O)c2ccco2)C(=O)c2ccc(Cl)cc2)sc2c1CCCC2 (stereo not given) | 25.1µM | u | n | u | n | 56.2µM
O=C1C(=O)N(Cc2ccc(Cl)c(Cl)c2)c2ccccc21 | x | x | x | x | x | 50µM
Cc1ccc(NS(=O)(=O)c2cccc(C(=O)OCC(=O)NCc3ccco3)c2)cc1 | u | u | n | 56µM | n | n
O=[N+]([O-])c1ccc(O)c(/C=N/Nc2ccc(Cl)nn2)c1 | x | 7.9µM | n | 4µM | n | n
COc1cccc(CNC(=O)c2ccc3c(c2)nc2n3CCOC2)c1 | n | n | n | n | n | x
Cc1ccc(/C=C/C(=O)OCn2nnc3ccccc3c2=O)o1 | u | n | n | n | n | n
CCCCNCCOCCOc1ccccc1-c1ccccc1 | u | 1.4µM | u | u | n | n

From PubChem
